Source: PubChem
SENP7 block: SENP7 protease inhibitors, primary screen, biochemical, luminescence, uHTS; inhibition, % at 5 µM; 330,000 compounds, 1.5% hits; recombinant SENP7, Z-RLRGG-aminoluciferin luminescence, 40 min;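 active = inhibition above about 50% at the single test dose, limit read from the data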;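 note: plate controls were DMSO with enzyme for no effect and no enzyme buffer wells for full effect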
Platelet DG rel: inhibitors of platelet dense granule secretion, primary screen, cell-based, MLPCN, human platelets | inhibition, %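 (compounds screened at 7.5 µM in platelet-rich plasma)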 | 300,000 compounds, 0.22% hits | human platelet-rich plasma, SFLLRN dense granule ATP release, luminescence;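 active = mean replicate score, as percent of positive control, at or above 50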
SENP6 inh: SENP6 protease inhibitors, primary screen, biochemical, luminescence, uHTS | Recombinant SENP6 catalytic domain, aminoluciferin luminescence | inhibition, % at 10 µM | 330,000 compounds, 1.8% hits | Sentrin-specific protease 6 (Homo sapiens), Q9GZR1 | AID 2599, 2010;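 active = inhibition above about 50% at the single tested dose, limit read from the data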;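 note: plate controls were DMSO wells with enzyme for no effect and DMSO wells lacking enzyme for full effect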
SENP8 block-1: human SENP8 protease inhibitors, primary screen, biochemical, fluorescence, Nedd8 protein substrate, uHTS. 360,000 compounds, 0.64% hits. AID 602440, 2012. inhibition, % at 20 µM. recombinant SENP8. Sentrin-specific protease 8 (Homo sapiens), Q96LD8; in the data active = inhibition mostly above about 40%, no sharp cut-off; inactive = mostly below about 27%
Target sequence (Q96LD8 whole entry, looked up): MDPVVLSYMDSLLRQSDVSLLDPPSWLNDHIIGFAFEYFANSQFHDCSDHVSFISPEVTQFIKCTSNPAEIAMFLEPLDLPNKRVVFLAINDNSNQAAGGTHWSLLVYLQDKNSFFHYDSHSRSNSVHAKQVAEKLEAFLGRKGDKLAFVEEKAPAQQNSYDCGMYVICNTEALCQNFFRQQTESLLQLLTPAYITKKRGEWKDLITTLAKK
SENP8 block-2: SENP8 protease inhibitors, primary screen, biochemical, luminescence | Sentrin-specific protease 8 (Homo sapiens), Q96LD8 | purified SENP8, Z-RLRGG-aminoluciferin cleavage | inhibition, % at 10 µM | 330,000 compounds, 1.2% hits | AID 2540, 2010; in the data active = inhibition above about 50%
SENP8 conf: SENP8 protease inhibitors, retest, confirmation, biochemical, luminescence, single concentration | shares compounds with SENP7 block | Recombinant SENP8, Z-RLRGG-aminoluciferin luminescence, 60 min | inhibition, % at 12.5 µM | 6,200 compounds, 40% hits;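 active = mean inhibition across replicates above about 50%, limit read from the data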
SENP6 conf: SENP6 protease inhibitors, confirmation, biochemical, luminescence, single concentration. shares compounds with SENP7 block. recombinant SENP6, Z-RLRGG-aminoluciferin luminescence. inhibition, % at 12.5 µM. 6,200 compounds, 58% hits. AID 488915, 2010
SENP7 conf: SENP7 protease inhibitors, retest, confirmation, biochemical, luminescence, single concentration; 6,200 compounds, 69% hits; recombinant SENP7, Z-RLRGG-aminoluciferin luminescence, 40 min; inhibition, % at 12.5 µM; shares compounds with SENP7 block; AID 488917, 2010
Casp3 SENP sel: caspase-3 protease inhibitors, confirmation, selectivity assay for SENP inhibitor project, biochemical, single concentration; shares compounds with SENP7 block; purified caspase-3, Z-DEVD-aminoluciferin luminescence, 60 min; inhibition, % at 12.5 µM; 6,200 compounds, 60% hits; AID 488918, 2010;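 active = mean inhibition above about 50%, limit read from the data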;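 note: plate controls were enzyme with DMSO for no effect and wells without caspase-3 for full effect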
Target sequence (P42574 28-227 limits assumed): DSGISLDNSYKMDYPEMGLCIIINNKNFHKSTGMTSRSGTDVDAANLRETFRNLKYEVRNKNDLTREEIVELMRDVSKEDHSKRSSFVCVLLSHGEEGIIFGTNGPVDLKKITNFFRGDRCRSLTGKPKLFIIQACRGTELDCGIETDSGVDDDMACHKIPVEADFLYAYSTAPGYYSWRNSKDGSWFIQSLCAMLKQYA
SENP luc ctr: counter-screen for SENP inhibitors: luminescence interference | shares compounds with SENP7 block | inhibition, % at 12.5 µM | 6,200 compounds, 39% hits | Pre-incubated SENP8/Z-RLRGG-aminoluciferin, luciferase luminescence interference | AID 488919;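 active = mean inhibition above about 50% when retested at one dose, limit read from the data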;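 note: plate controls were DMSO wells with completed reaction for no effect and substrate without enzyme for full effect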
* = called active by the depositor. A selection: hits, their analogues and other compounds. The true share with any hit is near 2.4%.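 Rule for the calls, unless noted: active = mean inhibition above about 50% in the one-dose retest (limit read from the data); inactive = the rest.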

Screening c1ccc2c(Nc3nnc(-c4ccncc4)s3)cccc2c1 returned SENP7 block 3, Platelet DG rel 12, SENP6 inh 61*, SENP8 block-1 -105, SENP8 block-2 46, SENP8 conf 15, SENP6 conf 51*, SENP7 conf 81*, Casp3 SENP sel 48 and SENP luc ctr 5.
Screening O=C(C[n+]1ccc(/C=N/O)cc1)N(Cc1ccccc1)Cc1ccccc1 returned SENP7 block -7, Platelet DG rel 1, SENP6 inh -7, SENP8 block-1 11 and SENP8 block-2 -11.
`Oc1cccc(-c2nc3ccccc3s2)c1` gave SENP7 block 95*, Platelet DG rel 13, SENP6 inh 96*, SENP8 block-1 -142, SENP8 block-2 92*, SENP8 conf -23, SENP6 conf 95*, SENP7 conf 102*, Casp3 SENP sel 87* and SENP luc ctr 95*.
Screening CC(C)c1ccccc1OCCCCCN1CCOCC1 returned SENP7 block 6, Platelet DG rel 0, SENP6 inh -24, SENP8 block-1 13 and SENP8 block-2 -3.
O=C(COC(=O)/C=C/c1ccccc1)Nc1cccnc1Cl was read as SENP7 block 1, Platelet DG rel -5, SENP6 inh -17, SENP8 block-1 11 and SENP8 block-2 -14.
Screening CN(C)c1ccc(Nc2nc(-c3cccnc3)cs2)cc1 returned SENP7 block 89*, Platelet DG rel 18, SENP6 inh 88*, SENP8 block-1 24, SENP8 block-2 87*, SENP8 conf 43, SENP6 conf 78*, SENP7 conf 96*, Casp3 SENP sel 92* and SENP luc ctr 32.
CC(=O)Nc1ccc(C(=O)COC(=O)C2CC2)c(F)c1 was read as SENP7 block -7, SENP6 inh -2, SENP8 block-1 -2 and SENP8 block-2 -1.
For COc1ccc(-c2nn(-c3ccccc3)cc2C(=O)O)cc1OC the results were SENP7 block -2, Platelet DG rel -2, SENP6 inh -14, SENP8 block-1 5 and SENP8 block-2 -6.
For O=C(O)c1ccc(N/N=C/c2ccncc2)cc1 the results were SENP7 block 94*, Platelet DG rel 10, SENP6 inh 90*, SENP8 block-1 5, SENP8 block-2 85*, SENP8 conf 91*, SENP6 conf 93*, SENP7 conf 100*, Casp3 SENP sel 88* and SENP luc ctr 94*.
Screening COc1ccc(C=C2SC(=S)N(CCCC(=O)Nc3ccc(C(=O)O)c(O)c3)C2=O)cc1OC returned SENP8 block-1 17.
CCCCNc1ncnc2c1cnn2Cc1ccc(Cl)cc1 was read as SENP7 block 2, Platelet DG rel 0, SENP6 inh 18, SENP8 block-1 9 and SENP8 block-2 3.
Screening COc1ccc2oc(=N)c(C(=O)Nc3ccccc3Cl)cc2c1 returned SENP7 block 61*, Platelet DG rel 3, SENP6 inh 12, SENP8 block-1 -256, SENP8 block-2 -13, SENP8 conf 2, SENP6 conf 7, SENP7 conf 9, Casp3 SENP sel 37 and SENP luc ctr 10.
Cc1ccc(N=Nc2c(O)n(CN3CCOCC3)c3ccccc23)cc1 was read as SENP7 block 84*, Platelet DG rel -4, SENP6 inh 67*, SENP8 block-1 6, SENP8 block-2 78*, SENP8 conf 33, SENP6 conf 88*, SENP7 conf 98*, Casp3 SENP sel 63* and SENP luc ctr 26.
CC(C)(C)c1ccc(-c2cc(-c3ccccc3O)[nH]n2)cc1 was read as SENP7 block 35, Platelet DG rel -4, SENP6 inh 48, SENP8 block-1 12 and SENP8 block-2 37.
Screening Cn1c(C(=O)NCc2ccc3c(c2)OCO3)cc2sccc21 returned SENP7 block 10, Platelet DG rel 6, SENP6 inh 4, SENP8 block-1 6 and SENP8 block-2 2.
For O=C(NCc1cccs1)C(=O)NCC(c1ccco1)N1CCN(c2ccccc2F)CC1 (configuration not stated) the results were SENP7 block -9, Platelet DG rel -2, SENP6 inh 17, SENP8 block-1 13 and SENP8 block-2 -9.
Screening COc1ccc(NC(=O)C2(C)Cc3c(-c4ccccc4)ccnc3O2)cc1OC (configuration not stated) returned SENP8 block-1 13.
For CC1CCCC(C)N1C(=O)CSc1nc(N)c(-c2ccccc2)c(=O)[nH]1 (configuration not stated) the results were SENP7 block 87*, Platelet DG rel -3, SENP6 inh 7, SENP8 block-1 7, SENP8 block-2 7, SENP8 conf 4, SENP6 conf 4, SENP7 conf 1, Casp3 SENP sel 1 and SENP luc ctr 1.
For Cc1cccc(C(=O)Nc2ccc(O)cc2C(=O)O)c1 the results were SENP7 block 77*, Platelet DG rel 10, SENP6 inh 93*, SENP8 block-1 13, SENP8 block-2 88*, SENP8 conf 88*, SENP6 conf 90*, SENP7 conf 100*, Casp3 SENP sel 95* and SENP luc ctr 91*.
Cc1cccc(NCc2nc3ccccc3n2Cc2ccccc2)c1 was read as SENP7 block 27, Platelet DG rel -2, SENP6 inh 58*, SENP8 block-1 -1, SENP8 block-2 23, SENP8 conf 29, SENP6 conf 26, SENP7 conf 58*, Casp3 SENP sel 25 and SENP luc ctr 35.
